Assay results reported in PubChem BioAssay (NCI).
About 83,000 compounds went through this panel and 20% of them were active in at least one assay; those are over-represented in the sample as a whole.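 Growth was measured after 48 h exposure to one concentration of compound in 96-well plates. Values under 10 count as active.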 Activity calls are given as the source filed them.

What was measured:
Experiment in all cases: NCI-60 one-dose screen, 48 h (100 = growth as untreated, 0 = no growth, -100 = all killed)
Settings in all cases: 10 µM unless noted
[1] = test system: SR leukemia
[2] = test system: RPMI-8226 leukemia
[3] = test system: OVCAR-8 ovarian
[4] = test system: OVCAR-5 ovarian
[5] = test system: OVCAR-4 ovarian
[6] = test system: SK-OV-3 ovarian
[7] = test system: IGROV1 ovarian
[8] = test system: OVCAR-3 ovarian
[9] = test system: HS 578T breast
[10] = test system: NCI/ADR-RES ovarian

| Structure (SMILES) | growth [1] | growth [2] | growth [3] | growth [4] | growth [5] | growth [6] | growth [7] | growth [8] | growth [9] | growth [10] |
| --- | --- | --- | --- | --- | --- | --- | --- | --- | --- | --- |
| Cc1ccc(-c2csc(NC(=O)CSc3nc(N)cc(N)n3)n2)cc1 | 42.9% (inactive) | 44% (inactive) | 71% (inactive) | 91.2% (inactive) | 64% (inactive) | 88% (inactive) | 74.1% (inactive) | 73.2% (inactive) | 87.6% (inactive) | 51.8% (inactive) |
| COc1cc2c(cc1OCCCN1CCN(C(=S)SCCC(C#N)(c3ccccc3)c3ccccc3)CC1)N=C[C@@H]1CCCN1C2=O | -37.6% (active) | -19.3% (active) | -0.777% (active) | -46.2% (active) | -19.2% (active) | -7.04% (active) | -89.4% (active) | -89.3% (active) | -54.4% (active) | 22.3% (inactive) |
| C(=C(\C1=NCCN1)n1ccc2ccccc21)/c1ccccc1 | 95.9% (inactive) | 100% (inactive) | 97% (inactive) | 92.6% (inactive) | 103% (inactive) | 105% (inactive) | 93.4% (inactive) | 104% (inactive) | 88.6% (inactive) | 97.6% (inactive) |
| CCN(CC)CCOc1ccc2c(-c3ccccc3)c(-c3ccc(OC)cc3)c(=O)oc2c1 | 21.9% (inactive) | 48.8% (inactive) | 72.6% (inactive) | 91.6% (inactive) | 73.7% (inactive) | 84% (inactive) | 110% (inactive) | 94.3% (inactive) | 63.4% (inactive) | 66.7% (inactive) |
| C/C=C1/CN(CCCCC)CC[C@H]1C(=O)c1cc2ccccc2[nH]1 | 98.4% (inactive) | 94.9% (inactive) | 91.7% (inactive) | 96.3% (inactive) | 86.6% (inactive) | 83.3% (inactive) | 98.5% (inactive) | 94% (inactive) | 97.3% (inactive) | 93.6% (inactive) |
| Nc1c(C(=O)Nc2cccc3ncccc23)sc2nc3c(cc12)CN(Cc1ccccc1)CC3 | 33.9% (inactive) | 58.4% (inactive) | 83% (inactive) | 88.8% (inactive) | 71.5% (inactive) | 78.4% (inactive) | 72.6% (inactive) | 80.1% (inactive) | 76.9% (inactive) | 87.9% (inactive) |
| CCCCNC(=O)c1ccc2c(c1)nc(-c1ccccc1)n2C1CCCCC1 | 69.2% (inactive) | 88.3% (inactive) | 102% (inactive) | 102% (inactive) | 102% (inactive) | 48.4% (inactive) | 109% (inactive) | 115% (inactive) | 110% (inactive) | 98% (inactive) |
| COc1ccc(-c2nc(SCC(=O)Nc3nc4ccc(C)cc4s3)[nH]c(=O)c2C#N)cc1OC | 75.2% (inactive) | 110% (inactive) | 101% (inactive) | 111% (inactive) | 105% (inactive) | 74.2% (inactive) | 95.9% (inactive) | 112% (inactive) | 87.4% (inactive) | 98.3% (inactive) |
| CC(O)Cc1c[nH]c(=O)[nH]c1=O (stereo not given) | 93.8% (inactive) | 117% (inactive) | 92% (inactive) | 109% (inactive) | 115% (inactive) | 29.3% (inactive) | 116% (inactive) | 99% (inactive) | 103% (inactive) | 104% (inactive) |
| COc1nc(/C=C\Nc2ccc3c(c2)OCCOCCOCCOCCO3)nc(OC)n1 | 119% (inactive) | 94.3% (inactive) | 108% (inactive) | 98.3% (inactive) | 95.5% (inactive) | 106% (inactive) | 97.2% (inactive) | 99.2% (inactive) | 89.9% (inactive) | 93.7% (inactive) |
| CN(C)Cc1ccc(NC(=O)c2cncc(C#Cc3cnc(N)c4ncccc34)c2)cc1C(F)(F)F | -4.79% (active) | -40.4% (active) | -32.8% (active) | -84.8% (active) | -60.1% (active) | 105% (inactive) | 70.8% (inactive) | 102% (inactive) | 70.5% (inactive) | 72.4% (inactive) |
| COC(=O)c1sccc1-c1cc(O)c(C(=O)Nc2ccccc2)s1 | 92.8% (inactive) | 93.4% (inactive) | 101% (inactive) | 117% (inactive) | 89.7% (inactive) | 78.3% (inactive) | 95% (inactive) | 96.2% (inactive) | 103% (inactive) | 93.2% (inactive) |
| O=C(/C=C/c1ccccc1)c1cccc2ccccc12 | 8.29% (active) | 6.78% (active) | 19.9% (inactive) | 103% (inactive) | 41.3% (inactive) | 62.2% (inactive) | 47.3% (inactive) | 22.4% (inactive) | 32.1% (inactive) | 24.9% (inactive) |
| COC(=O)[C@@]1(C)CC[C@]2(C)CC[C@]3(C)C4=CC=C5C(=CC(=O)C(O)=C5C)[C@]4(C)[C@@H](O)C[C@@]3(C)[C@@H]2C1 | -6.62% (active) | 3.73% (active) | 4.47% (active) | 66.7% (inactive) | 34% (inactive) | 82.4% (inactive) | -46.8% (active) | -16.6% (active) | 27.4% (inactive) | 49% (inactive) |
| C/C(=N\Nc1ccccc1)c1ccc(NC2=CC(=O)c3ccccc3C2=O)cc1 | 59.2% (inactive) | 64.3% (inactive) | 59.8% (inactive) | 72.5% (inactive) | 43% (inactive) | 65.3% (inactive) | 50.8% (inactive) | 15.4% (inactive) | 65.5% (inactive) | 54% (inactive) |
| CC1=C2[C@@H](CC1)[C@]1(C)O[C@@](C3CCNCC3)(C[C@H]1OC(=O)CO)[C@H]2OC(=O)/C=C/c1ccccc1 | 33.1% (inactive) | 82.3% (inactive) | 84.3% (inactive) | 99.4% (inactive) | 82.9% (inactive) | 106% (inactive) | 80.3% (inactive) | 93.9% (inactive) | 58.4% (inactive) | 90.3% (inactive) |
| Cn1c(C#N)ccc1-c1ccc(F)c(NC(=O)c2ccc(F)cc2)c1 | 29.4% (inactive) | 70.1% (inactive) | 95.4% (inactive) | 85.4% (inactive) | 85% (inactive) | 80% (inactive) | 74.2% (inactive) | 77% (inactive) | 71.5% (inactive) | 76.9% (inactive) |
| CCOC(=O)C#Cc1c(C(=O)OCC)nnn1[C@@H]1O[C@H](COC)[C@@H](OC)[C@H]1OC | 8.26% (active) | 62.5% (inactive) | 104% (inactive) | 90.1% (inactive) | 73.5% (inactive) | 92.6% (inactive) | 95.1% (inactive) | 15.5% (inactive) | 97% (inactive) | 109% (inactive) |
| CC(=O)Nc1sc2c(c1-c1nc3ccccc3s1)CNC2 | 6% (active) | 19.1% (inactive) | 23.4% (inactive) | 41.8% (inactive) | 33.4% (inactive) | 15.9% (inactive) | 13.5% (inactive) | 36.3% (inactive) | 51.3% (inactive) | 23.2% (inactive) |
| CC(C)CCC[C@@H](C)[C@H]1CC[C@H]2[C@@H]3CC=C4c5sc(Nc6cc(C(F)(F)F)cc(C(F)(F)F)c6)nc5CC[C@]4(C)[C@H]3CC[C@]12C | 106% (inactive) | 106% (inactive) | 89.2% (inactive) | 106% (inactive) | 100% (inactive) | 89.2% (inactive) | 97.7% (inactive) | 102% (inactive) | 102% (inactive) | 102% (inactive) |
| COc1cccc(-c2cn3nc(-c4cn(C)c5ccccc45)sc3n2)c1 | 24.9% (inactive) | 97% (inactive) | 101% (inactive) | 91.4% (inactive) | 93.6% (inactive) | 93.6% (inactive) | 92.8% (inactive) | 99.2% (inactive) | 85.7% (inactive) | 94.3% (inactive) |
| CCOC(=O)c1c(NC(=O)c2ccccc2)sc2c3c(ccc12)OCN(C)C3 | -39.6% (active) | -46.2% (active) | 28.5% (inactive) | -0.612% (active) | 61.8% (inactive) | 88.5% (inactive) | 18.6% (inactive) | 52.1% (inactive) | 57.9% (inactive) | 5.26% (active) |
| COc1ccc2c(c1)C(C)Cc1c(ncnc1-n1cnc3cc(C)ccc31)N2C (stereo not given) | -0.883% (active) | 11.9% (inactive) | 9.01% (active) | 78.1% (inactive) | 58.2% (inactive) | 19.8% (inactive) | 27.5% (inactive) | 6.09% (active) | 36.2% (inactive) | 6.69% (active) |
| CN1CC(c2ccc(Br)cc2)C(C(=O)c2ccc(Br)cc2)C12C(=O)Nc1ccccc12 (stereo not given) | 68.1% (inactive) | 62.3% (inactive) | 83.8% (inactive) | 82.1% (inactive) | 63.6% (inactive) | 80.8% (inactive) | 62.6% (inactive) | 79.3% (inactive) | 89.3% (inactive) | 58.9% (inactive) |
